Data taken from PubChem BioAssay (NCATS).
Inconclusive results are not listed. Active and inactive are the calls of the source. Calls come from the whole dose curve.

biological target: Thyroid hormone receptor beta (Homo sapiens) (UniProt P10828); test: qHTS assay for small molecule agonists of thyroid hormone receptor beta signaling (AID 588545); settings: TR-UAS-bla GripTite HEK 293, beta-lactamase ratio, agonist mode, 18 h, percent of T3 response, DMSO as zero; series mostly up to 76.7 µM; activation: at the top concentration
Excerpt: NIH Chemical Genomics Center [NCGC]
U.S. Environmental Protection Agency [EPA]
National Institutes of Environmental Health Sciences [NIEHS]
National Toxicology Program [NTP]
Thyroid hormone receptor (TR) belongs to nuclear hormone receptor superfamily. There are two subtypes for TR: TR-alpha and TR-beta. TR-beta plays a major role in regulating plasma cholesterol levels and it mediates the biological activities of thyroid hormone. Screening environmental chemicals on TR-beta signaling will provide important information for the mechanism of compound action.
NCGC Assay Protocol Summary
Using a beta-lactamase reporter-gene under control of the TR response element, a cell-based assay [GeneBLAzer TR-UAS-bla-GripTite assay developed by Invitrogen] was used to measure TR-beta signaling in agonist mode. TR-UAS-bla-GripTite HEK 293 cells were used with assay medium containing 2% charcoal/dextran FBS, 0.1 mM NEAA and 1 mM sodium pyruvate. The assay was performed in clear bottom black Greiner 1536-well plates. T3 was used as a positive control in the screen. Library compounds were measured for their ability to stimulate the reporter gene activity. Compounds were screened in a titration series in 1536-well format. The fluorescence intensity (405 nm excitation, 460/530 nm emission) was measured using an EnVision plate reader. Data was normalized relative to T3 control (10 nM, 100%), and DMSO only wells (basal, 0%). Concentration-response titration points for each compound were fitted to the Hill equation yielding concentrations of half-maximal stimulation (EC50) and maximal response (efficacy) values.
qHTS protocol for TR-beta beta-lactamase assay in agonist mode
[Step] [Parameter] [Value] [Description]
1. Reagent; 6 uL; 2500 cells/well
2. Incubation; 37 C for 4 hrs
- Dose response; start 3.8 uM, 1:3 dilutions, duplicates in first column
- Two columns of each 10 and 0.4 nM (finals) concentrations.
5. Incubation; 37 C for 18 hrs
6. Detection reagent; 1 uL of CCF4-dye
7. Incubation; RT for 2 hrs
8. Detection; Fluorescence; Envision plate reader

Sequence of Thyroid hormone receptor beta (Homo sapiens) (P10828 whole entry, looked up): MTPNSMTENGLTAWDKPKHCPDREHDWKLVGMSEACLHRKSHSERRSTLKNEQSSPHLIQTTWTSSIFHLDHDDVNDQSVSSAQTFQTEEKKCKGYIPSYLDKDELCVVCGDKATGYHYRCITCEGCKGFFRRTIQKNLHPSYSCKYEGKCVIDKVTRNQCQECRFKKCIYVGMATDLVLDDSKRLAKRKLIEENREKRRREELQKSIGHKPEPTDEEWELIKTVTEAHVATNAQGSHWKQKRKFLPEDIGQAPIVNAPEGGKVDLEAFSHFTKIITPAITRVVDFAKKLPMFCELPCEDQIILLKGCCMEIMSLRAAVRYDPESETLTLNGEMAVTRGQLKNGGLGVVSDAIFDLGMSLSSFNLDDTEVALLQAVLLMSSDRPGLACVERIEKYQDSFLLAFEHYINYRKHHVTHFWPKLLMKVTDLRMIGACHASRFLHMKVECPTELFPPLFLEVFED

With Cc1cc(CC(=O)O)n(C)c1C(=O)c1ccc(Cl)cc1 as the compound, how does the “activation” value read?
The value was -27.9% (inactive).

With CCCCOC(=O)c1ccc(O)cc1 as the compound, how does the “activation” value read?
Its value is 1.08% (inactive).

COC(=O)C1=C(C)NC(C)=C(C(=O)OC)C1c1ccccc1[N+](=O)[O-] was tested. Which “activation” value did it give?
The value was -4.75% (inactive).

For CC1=C(/C=C/C(C)=C/C=C/C(C)=C/C(=O)O)C(C)(C)CCC1, which “activation” value is on record?
Its value is -15% (inactive).

Which “activation” value does the source give for CCCc1c(OCCCCc2nn[nH]n2)ccc(C(C)=O)c1O here?
Its value is -11% (inactive).

For COc1ccc(Cl)cc1C(=O)NCCc1ccc(S(=O)(=O)NC(=O)NC2CCCCC2)cc1, which “activation” value is on record?
The value was 2.2% (inactive).

How did the outcome turn out when NCCNCCNCCNCCN was run?
Its outcome is “inactive”.

How did the “activation” value turn out when Oc1cccc(O)c1 was run?
The value was -20.1% (inactive).

NCCNCCNCCN was tested. Which “activation” value did it give?
Its value is -1.48% (inactive).

Which “activation” value does the source give for C[C@]12CC[C@@H]3c4ccc(O)cc4CC[C@H]3[C@@H]1CCC2=O here?
Its value is -4.76% (inactive).

How did the “activation” value turn out when CC(CN1c2ccccc2Sc2ccccc21)N(C)C (stereo unspecified) was run?
Its value is 7.33% (inactive).

With CC1(C)[C@@H]2CC[C@@]1(C)C(=O)C2 as the compound, how does the “activation” value read?
The value was -1.64% (inactive).

How did the outcome turn out when CN(C)CCC=C1c2ccccc2CCc2ccccc21 was run?
Its outcome is “inactive”.

How did the outcome turn out when COc1ccccc1O was run?
Its outcome is “inactive”.

How did the outcome turn out when NC(=O)N/N=C/c1ccc([N+](=O)[O-])o1 was run?
The outcome was “inactive”.

CCCCCCCCCCCCOS(=O)(=O)O was tested. Which outcome did it give?
Its outcome is “inactive”.

How did the “activation” value turn out when O=S(=O)(O)NC1CCCCC1 was run?
The value was -8.42% (inactive).

How did the outcome turn out when O=C1O[C@H]([C@@H](O)CO)C(O)=C1O was run?
Its outcome is “inactive”.

For CN(C)CCOC(C)(c1ccccc1)c1ccccn1 (stereo unspecified), which “activation” value is on record?
Its value is 7.33% (inactive).

For CCOC(=O)c1ccc(O)cc1, which “activation” value is on record?
Its value is -3.64% (inactive).

How did the “activation” value turn out when CCCCC(CC)COC(=O)c1ccccc1O (stereo unspecified) was run?
Its value is -14.6% (inactive).

CC(O)COc1ccccc1 (stereo unspecified) was tested. Which “activation” value did it give?
Its value is -6.17% (inactive).

For C[C@]12C[C@H](O)[C@H]3[C@@H](CCC4=CC(=O)CC[C@@]43C)[C@@H]1CC[C@@H]2C(=O)CO, which outcome is on record?
Its outcome is “inactive”.

How did the “activation” value turn out when CNC(=O)Oc1ccc2c(c1)[C@]1(C)CCN(C)[C@@H]1N2C was run?
Its value is 15% (inactive).

O=C1c2c(O)cccc2Cc2cccc(O)c21 was tested. Which “activation” value did it give?
Its value is -15.5% (inactive).

How did the “activation” value turn out when CN(C)CCCN1c2ccccc2Sc2ccc(Cl)cc21 was run?
The value was -6.11% (inactive).
